Laboratory results taken from the supplement of paper PMC3545927.
Some of the results follow. How many sequences the whole screen found active is unknown.

Molecular target: furin, P09958
Assay: furin cleavage Z-score vs untreated control; higher = more cleavage, active = 3.5 or more, inactive = 1 or less, 8 variable residues between constant flanks
Procedure, shortened: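 Purified furin cleaved 8-mer peptides that were fused to a cDNA oligonucleotide and held on magnetic beads by their N-terminus. Each 0.01 ml reaction used a 1:10 enzyme:substrate ratio in 50 mM HEPES pH 7.5 with CaCl2 and NaCl and ran 7.5, 15 or 30 min. Released DNA was adapter-tagged by PCR and sequenced, and read counts gave abundance. The cleavage Z-score came from log counts against furin-free reactions, lowess-adjusted and scaled by median absolute deviation.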

Chain of furin, P09958 (P09958 whole entry): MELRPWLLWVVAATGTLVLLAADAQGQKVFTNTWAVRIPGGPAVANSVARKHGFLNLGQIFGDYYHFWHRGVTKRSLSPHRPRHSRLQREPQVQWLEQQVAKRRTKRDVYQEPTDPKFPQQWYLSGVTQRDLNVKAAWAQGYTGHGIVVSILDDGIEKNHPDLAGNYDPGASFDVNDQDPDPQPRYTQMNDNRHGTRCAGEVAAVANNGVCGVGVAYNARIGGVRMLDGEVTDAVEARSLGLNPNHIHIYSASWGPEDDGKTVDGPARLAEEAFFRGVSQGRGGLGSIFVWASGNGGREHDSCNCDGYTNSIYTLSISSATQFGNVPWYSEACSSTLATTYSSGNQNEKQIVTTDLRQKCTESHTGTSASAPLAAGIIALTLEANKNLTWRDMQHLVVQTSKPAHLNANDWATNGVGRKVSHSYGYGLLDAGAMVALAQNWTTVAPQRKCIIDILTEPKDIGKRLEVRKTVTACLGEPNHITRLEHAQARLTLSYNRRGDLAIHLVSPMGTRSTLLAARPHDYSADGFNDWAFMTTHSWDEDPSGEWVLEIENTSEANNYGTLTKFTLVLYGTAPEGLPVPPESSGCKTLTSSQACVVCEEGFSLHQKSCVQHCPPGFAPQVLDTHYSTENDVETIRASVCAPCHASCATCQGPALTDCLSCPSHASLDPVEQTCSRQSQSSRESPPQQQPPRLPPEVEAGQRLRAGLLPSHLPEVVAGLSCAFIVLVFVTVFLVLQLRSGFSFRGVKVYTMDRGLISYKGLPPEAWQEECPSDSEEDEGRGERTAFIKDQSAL

Sequence | furin cleavage Z-score (7.5 min) | furin cleavage Z-score (15 min) | furin cleavage Z-score (30 min)
CAMESCSQHLAGNASASA [HC1717] | 0.437 (inactive) | 1.13 | -0.426 (inactive)
CATTPCSDSWAGNASASA [HC1891] | -1.12 (inactive) | -0.376 (inactive) | -2.36 (inactive)
CAMEKCSQHLAGNASASA [HC1714] | 1.25 | 0.88 (inactive) | 0.181 (inactive)
CALPARDKRKAGNASASA [FS-356] | 3.1 | 4.69 (active) | 4.42 (active)
CALPAPNYTFAGNASASA [HC1197] | 0.169 (inactive) | -0.15 (inactive) | -0.727 (inactive)
CAIPARELRNAGNASASA [FS-254] | 1.11 | 0.407 (inactive) | -8.8e-05 (inactive)
CALSIRDKRKAGNASASA [FS-136] | 4.28 (active) | 3.15 | 5.72 (active)
CAIPARMKRAAGNASASA [FS-599] | 10.3 (active) | 9.08 (active) | 8.29 (active)
CALPQRAYALAGNASASA [HC562] | -0.111 (inactive) | 0.523 (inactive) | 0.909 (inactive)
CALPQRLPRAAGNASASA [FS-1363] | 10.1 (active) | 7.22 (active) | 9.33 (active)
CALSIRDARMAGNASASA [FS-1466] | -0.476 (inactive) | 0.981 (inactive) | -0.151 (inactive)
CALPQDAVSRAGNASASA [HC899] | 0.79 (inactive) | -0.97 (inactive) | -1.66 (inactive)
CASLTERLYVAGNASASA [HC1498] | -0.595 (inactive) | 0.519 (inactive) | 0.245 (inactive)
CATTPCSGSSAGNASASA [HC1937] | -1.48 (inactive) | -0.199 (inactive) | -0.0714 (inactive)
CAMALTLSPYAGNASASA [HC574] | -0.719 (inactive) | -0.267 (inactive) | 0.328 (inactive)
CAGVEHRLEAAGNASASA [HC478] | -0.376 (inactive) | -1.52 (inactive) | -2.05 (inactive)
CALPNREDRAAGNASASA [FS-54] | 0.255 (inactive) | -1.19 (inactive) | -1.7 (inactive)
CASPIRTPRAAGNASASA [FS-1083] | 4.85 (active) | 4.51 (active) | 4.42 (active)
CALPARDKRAAGNASASA [FS-1026] | 9.51 (active) | 8.58 (active) | 8.12 (active)
CASDIRTEEAAGNASASA [HC1486] | 0.515 (inactive) | -1.04 (inactive) | -1.3 (inactive)
CALRMFERRSAGNASASA [FS-1367] | 0.304 (inactive) | -0.351 (inactive) | 0.543 (inactive)
CAIPSGFRRSAGNASASA [FS-339] | -0.371 (inactive) | -1.96 (inactive) | -0.569 (inactive)

Sequence | furin cleavage Z-score (7.5 min) | furin cleavage Z-score (15 min) | furin cleavage Z-score (30 min)
CASRSLSRRSAGNASASA [FS-1088] | 8.82 (active) | 10.1 (active) | 7.4 (active)
CASRDRFRRSAGNASASA [FS-1282] | 13 (active) | 12.2 (active) | 9.49 (active)
CADMMEECSQAGNASASA [HC1806] | -0.946 (inactive) | -0.28 (inactive) | -0.569 (inactive)
CAAKVLVVLLAGNASASA [HC345] | -0.548 (inactive) | -0.603 (inactive) | 0.816 (inactive)
CAAKSRQRRQAGNASASA [FS-1583] | 9.65 (active) | 11 (active) | 7.11 (active)
CANEKRQRRQAGNASASA [FS-552] | 8.64 (active) | 9.03 (active) | 8.4 (active)
CATHMRQMRSAGNASASA [FS-304] | 5.44 (active) | 7.85 (active) | 7.29 (active)
CAAKSRQMRSAGNASASA [FS-321] | 12.3 (active) | 12.5 (active) | 8.77 (active)
CAQALPVWARAGNASASA [HC1302] | -0.162 (inactive) | 0.223 (inactive) | -0.716 (inactive)
CAATRDGKLPAGNASASA [HC284] | 0.288 (inactive) | -1.04 (inactive) | 0.353 (inactive)
CATMRIVGPRAGNASASA [HC1182] | 0.31 (inactive) | 1.38 | 0.463 (inactive)
CATTRCSGSWAGNASASA [HC1873] | -2.28 (inactive) | -0.493 (inactive) | -0.341 (inactive)
CAGCIITSLTAGNASASA [HC681] | -0.591 (inactive) | -0.913 (inactive) | -0.483 (inactive)
CAHEMEECSQAGNASASA [HC1795] | 0.638 (inactive) | -0.825 (inactive) | 0.0903 (inactive)
CAGALRPRRGAGNASASA [FS-421] | 1.31 | 0.929 (inactive) | 0.673 (inactive)
CAPGRRPRRGAGNASASA [FS-68] | 10.4 (active) | 9.49 (active) | 8.86 (active)
CAPIIRKSRGAGNASASA [FS-1472] | 10 (active) | 10.9 (active) | 7.97 (active)
CAKNSRKLRGAGNASASA [FS-258] | 0.0851 (inactive) | 1.03 | 2.96
CAASSRPRRGAGNASASA [FS-10] | 5.57 (active) | 4.59 (active) | 4.78 (active)
CAEPPRPRRGAGNASASA [FS-992] | -0.496 (inactive) | -0.299 (inactive) | 0.0496 (inactive)
CALIAFASRGAGNASASA [HC1120] | 0.403 (inactive) | -0.694 (inactive) | 0.0807 (inactive)
CAHLHQNIVDAGNASASA [HC506] | -0.675 (inactive) | -0.105 (inactive) | -1.09 (inactive)
